High-throughput results as filed in PubChem.
The list is not random: actives were taken first. Their share in the collection is about 7.9%.
MCF10A rerep: induces DNA re-replication in MCF 10a normal breast cells; 2.9% of 350,000 active; AID 624296; MCF 10A DNA re-replication, Hoechst nuclear intensity, 48 h; Potency, µM (series often up to 46.1 µM), inactives show top-dose activity, positive = re-replication, usual class: activators; note: % of control where 0% means no effect; nearly all actives have a fitted effect of over 50% in size
SW480 rerep: DNA re-replication induction in SW480 cells; AID 624297; SW480 DNA re-replication, Hoechst DNA content imaging, 48 h; 1.8% of 340,000 active; Potency, µM (doses to about 46.1 µM), without a hit: at the top dose re-replication activation, most hits filed as activators; note: % of control where 0% means no effect; nearly all actives have a fitted effect of over 55% in size
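Readout is total intensity of Hoechst-stained nuclei, excited at 405 nm and collected at 500-530 nm. Compound treatment lasted 48 hr at 37 C in 5% CO2 before staining.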
KB-3-1 cytotox: kills parental KB-3-1 adenocarcinoma cells. Potency, µM (doses to about 46.1 µM), most hits filed as cytotoxic. KB-3-1 viability, CellTiter-Glo ATP luminescence, 72 h. 1.4% of 400,000 active; note: % is set by controls: 0 for no effect and ±100 for the full control effect; nearly all actives have a fitted effect of over 60% in size
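Luminescent ATP read-out (CellTiter-Glo) measures survival of drug-naive KB-3-1 cells after 72 h compound exposure at 37 °C. Titration series was screened from lowest to highest concentration, with DMSO vehicle plates as background controls.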
HT1080-NT tox: kills 2HG-producing HT-1080-NT fibrosarcoma cells; HT-1080-NT fibrosarcoma viability, CellTiter-Glo ATP luminescence, 48 h; Potency, µM (titrated, usually from 46.1 µM), inactives show top-dose activity, negative = less viability, usual class: cytotoxic; 1.6% of 360,000 active;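 note: NT is the 2HG producing partner of a matched IDH1 knockdown line; 0% = DMSO-treated cells and -100% = media-only wells without cells; nearly all actives have a fitted effect of over 55% in size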
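Read-out is CellTiter-Glo luminescence after 10 minutes at room temperature, following 48 hours' compound treatment of HT-1080-NT cells (750 cells/well, RPMI, 5% FBS, 37 degrees C).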
KB-V1 MDR tox: kills drug-selected multidrug resistant KB-V1 cells; KB-V1 MDR cells viability, CellTiter-Glo, 72 h; Potency, µM (highest dose often 46.1 µM), hits mostly cytotoxic; 3.4% of 400,000 active; AID 1347076; note: % is set by controls: 0 for no effect and ±100 for the full control effect; nearly all actives have a fitted effect of over 60% in size
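KB-V1, DMEM (no phenol red) + 10% FBS; cpd pin-transferred, titration series; 72 h, 37 degrees C; CellTiter-Glo, luminescence. Data normalized, curve-fit.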
HT1080 IDH1KD tx: kills HT-1080 cells with IDH1 knockdown. HT-1080 IDH1 knockdown viability, ATP luminescence, 48 h. Potency, µM (top dose mostly 46.1 µM), inactives show at the top dose activity, negative = toxicity, most hits filed as cytotoxic. 2% of 360,000 active. AID 686971;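 note: 0% = DMSO wells and -100% = cell-free medium wells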
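Cytotoxicity counter-line: IDH1KD HT-1080, 48 h, CellTiter-Glo. Curves classed by r2, magnitude and activity.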
* hit, by the source's call; [ ] = dose if it differs, or a comment. Calls come from the whole dose curve; as a rule, active = well fitted curve in the direction sought with a large enough effect; inconclusive = small, poorly fitted or top-dose-only effect, or another doubt; inactive = no such curve, though single readings can be large; an effect the other way counts as inactive or inconclusive. Potency is the fitted concentration of half-maximal effect.

CCOC(=O)N1CCC(N(C(=O)Nc2ccccc2)C(C)CC)CC1 (stereo unspecified) was read as MCF10A rerep 0.9%, SW480 rerep -2.5%, KB-3-1 cytotox inactive, HT1080-NT tox -0.1%, KB-V1 MDR tox 14.6µM* and HT1080 IDH1KD tx 2.5%.
`c1ccc2nc3c(nc2c1)[nH]c1ccccc13` gave MCF10A rerep 28.0%, SW480 rerep 12.4%, KB-3-1 cytotox inactive, HT1080-NT tox -4.0%, KB-V1 MDR tox inactive and HT1080 IDH1KD tx -28.5%.
Screening CCOC(=O)/C(C#N)=C/Nc1ccsc1C(=O)OC returned MCF10A rerep 4.6%, SW480 rerep 11.5%, KB-3-1 cytotox inactive, HT1080-NT tox 11.5%, KB-V1 MDR tox inactive and HT1080 IDH1KD tx 8.4%.
For CC1=CC=CN2C1=NC(=O)CC2(C)C(=O)N(CC(=O)NC1CCCC1)Cc1ccccc1 (stereo unspecified) the results were MCF10A rerep -1.5%, SW480 rerep -2.8%, KB-3-1 cytotox inactive, HT1080-NT tox 18.5%, KB-V1 MDR tox inactive and HT1080 IDH1KD tx 10.8%.
Cc1ccc(NS(=O)(=O)c2cccc(C(=O)NNC(=O)NC3CCCCC3)c2)c(C)c1 was read as MCF10A rerep 9.2%, SW480 rerep 14.4%, KB-3-1 cytotox inactive, HT1080-NT tox -8.4%, KB-V1 MDR tox inactive and HT1080 IDH1KD tx -3.3%.
For O=C(Nc1ccc(N2CCN(C(=O)c3cccs3)CC2)cc1)c1ccccc1F the results were MCF10A rerep inconclusive, SW480 rerep inconclusive, KB-3-1 cytotox inconclusive, HT1080-NT tox -25.6%, KB-V1 MDR tox 7.31µM* and HT1080 IDH1KD tx -18.8%.
Screening O=C(CCS(=O)(=O)c1ccccc1)N(CCCN1CCOCC1)c1nc2ccc(F)cc2s1 returned MCF10A rerep 18.4µM*, SW480 rerep -14.0%, KB-3-1 cytotox inconclusive, HT1080-NT tox inconclusive, KB-V1 MDR tox inconclusive and HT1080 IDH1KD tx inconclusive.
`O=C(Nc1ccc(Br)cn1)c1ccc2nccnc2c1` gave MCF10A rerep inconclusive, SW480 rerep inconclusive, KB-3-1 cytotox inconclusive, HT1080-NT tox -1.5%, KB-V1 MDR tox 16.4µM* and HT1080 IDH1KD tx -4.3%.
COCCn1c(SCC(=O)Nc2c(C)n(C)n(-c3ccccc3)c2=O)nnc1-c1ccncc1 was read as MCF10A rerep -5.5%, SW480 rerep -13.3%, KB-3-1 cytotox inactive, HT1080-NT tox 3.7%, KB-V1 MDR tox inactive and HT1080 IDH1KD tx 2.7%.
CC(C)(C)c1ccc(C2=CC(c3ccccc3F)n3ncnc3N2)cc1 (stereo unspecified) was read as MCF10A rerep -1.3%, SW480 rerep -5.6%, KB-3-1 cytotox inconclusive, HT1080-NT tox -1.9%, KB-V1 MDR tox inactive and HT1080 IDH1KD tx -0.4%.
Screening CN(CCO)C(=O)c1nc[nH]c1C(=O)N1CCN(C(=O)OC(C)(C)C)CC1 returned KB-3-1 cytotox inactive, HT1080-NT tox 0.5%, KB-V1 MDR tox inactive and HT1080 IDH1KD tx 6.0%.
`CN(C)/C=C1\C(=O)N(c2ccc(F)cc2F)C(c2cccnc2)S1(=O)=O` (stereo unspecified) gave MCF10A rerep 0.5%, SW480 rerep -7.3%, KB-3-1 cytotox inactive, HT1080-NT tox 20.5%, KB-V1 MDR tox inactive and HT1080 IDH1KD tx 15.9%.
`O=C(COC(=O)CNC(=O)c1ccccc1Cl)Nc1cc(C(F)(F)F)ccc1Cl` gave MCF10A rerep 14.6µM*, SW480 rerep 4.0%, KB-3-1 cytotox inactive and KB-V1 MDR tox inactive.
CCN(c1ccc(OC)cc1)S(=O)(=O)c1ccc2c(c1)NC(=O)CS2 was read as MCF10A rerep inconclusive, SW480 rerep 77.0%, KB-3-1 cytotox inactive, HT1080-NT tox -6.6%, KB-V1 MDR tox inactive and HT1080 IDH1KD tx -5.2%.
Cn1cccc1/C=C1\CC(C(C)(C)C)C/C(=C\c2cccn2C)C1=O (stereo unspecified) was read as MCF10A rerep 3.66µM*, SW480 rerep inconclusive, KB-3-1 cytotox inconclusive, HT1080-NT tox 5.1%, KB-V1 MDR tox 4.11µM* and HT1080 IDH1KD tx -2.5%.
`O=C(O)c1ccc(N(Cc2ccccc2)S(=O)(=O)c2ccccc2)cc1` gave MCF10A rerep -1.6%, SW480 rerep -8.7%, KB-3-1 cytotox inactive, HT1080-NT tox 11.1%, KB-V1 MDR tox inactive and HT1080 IDH1KD tx 7.8%.
For CC(C)(C)OC(=O)CNC(=O)c1[nH]cnc1C(=O)Nc1ccc(CNC(=O)OC(C)(C)C)cc1 the results were MCF10A rerep inconclusive, SW480 rerep -8.2%, KB-3-1 cytotox inconclusive, HT1080-NT tox inconclusive, KB-V1 MDR tox inconclusive and HT1080 IDH1KD tx 20.6µM*.
O=C(NCc1ccco1)c1cccc2c1C(=O)c1ccc(N3CCC(Cc4ccccc4)CC3)cc1S2(=O)=O was read as MCF10A rerep inconclusive, SW480 rerep inconclusive, KB-3-1 cytotox inactive, HT1080-NT tox -0.1%, KB-V1 MDR tox inactive and HT1080 IDH1KD tx -2.2%.
`O=C(NCc1ccccc1)c1ccc(-c2ccccc2F)o1` gave MCF10A rerep inconclusive, SW480 rerep 21.3%, KB-3-1 cytotox inactive, HT1080-NT tox 2.5%, KB-V1 MDR tox inactive and HT1080 IDH1KD tx -2.9%.
For Cc1ccc2nc(C(F)(F)F)c(C#N)c(N)c2c1 the results were MCF10A rerep 3.26µM*, SW480 rerep inconclusive, KB-3-1 cytotox inconclusive, HT1080-NT tox inconclusive, KB-V1 MDR tox inconclusive and HT1080 IDH1KD tx 10µM*.
For N#C/C(=C\c1ccccn1)c1ccccn1 the results were MCF10A rerep 20.6µM*, SW480 rerep 14.6µM*, KB-3-1 cytotox inconclusive, HT1080-NT tox -15.2%, KB-V1 MDR tox inactive and HT1080 IDH1KD tx -18.3%.
For CN1CCN(/N=C/c2cccc(Cl)c2Cl)CC1 the results were MCF10A rerep -5.4%, SW480 rerep -7.8%, KB-3-1 cytotox inactive, HT1080-NT tox -0.4%, KB-V1 MDR tox inactive and HT1080 IDH1KD tx 8.7%.
`COC(=O)c1cc(OC)c(OC)cc1NC(=O)C(C)Sc1ccc(C)cc1` (stereo unspecified) gave MCF10A rerep 3.66µM*, SW480 rerep 15.5%, KB-3-1 cytotox inactive, HT1080-NT tox 2.1%, KB-V1 MDR tox inconclusive and HT1080 IDH1KD tx 1.5%.
Screening N#Cc1c(N)nc(N)nc1Nc1ccc(Br)cc1 returned MCF10A rerep 3.5%, SW480 rerep 3.4%, KB-3-1 cytotox inconclusive, HT1080-NT tox -2.7%, KB-V1 MDR tox 13µM* and HT1080 IDH1KD tx 1.2%.
Screening O=C(c1nn2c(C(F)(F)F)cc(-c3ccco3)nc2c1Br)N1CCCc2ccccc21 returned MCF10A rerep 9.2µM*, SW480 rerep inconclusive, KB-3-1 cytotox inconclusive, HT1080-NT tox 23.1µM*, KB-V1 MDR tox 23.1µM* and HT1080 IDH1KD tx 10.3µM*.
CCC(CC)c1nn2c(N)c(/C=C3\C=Nc4ccccc43)c(=O)nc2s1 was read as MCF10A rerep 3.26µM*, SW480 rerep inconclusive, KB-3-1 cytotox inactive, HT1080-NT tox -7.8%, KB-V1 MDR tox inactive and HT1080 IDH1KD tx -6.3%.
COc1cc(C(C(=O)NC2CCCCC2)N(C(=O)Cc2c[nH]c3ccccc23)c2ccc(C)cc2)cc(OC)c1OC (stereo unspecified) was read as MCF10A rerep 3.6%, SW480 rerep 11.4%, KB-3-1 cytotox inconclusive, HT1080-NT tox -4.5%, KB-V1 MDR tox 23.1µM* and HT1080 IDH1KD tx -10.7%.
